# Bioassay records as filed in PubChem.
# An excerpt weighted towards active compounds, which were near 5.3% of everything screened.
# JMJD2E inh: inhibitors of human JMJD2E histone demethylase. B2RXH2. JMJD2E catalytic domain, FDH-coupled NADH fluorescence (FDH is formaldehyde dehydrogenase). Potency, µM (highest dose often 57.1 µM), for inactives: at the top dose activity change, negative = inhibition, hits mostly inhibitors. 230,000 tested, 1.6% active. AID 2147; active = well fitted inhibition curve with a large enough effect, not every such curve was filed as active; inconclusive = small, poorly fitted or top-dose-only effect, or another doubt; inactive = no such curve, though single readings can be large or run the other way;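 note: potency is the fitted concentration of half-maximal effect; 0% = wells with enzyme and -100% = buffer wells without enzyme; nearly all actives have a fitted effect of over 50% in size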
# Target sequence (B2RXH2 1-337 limits assumed): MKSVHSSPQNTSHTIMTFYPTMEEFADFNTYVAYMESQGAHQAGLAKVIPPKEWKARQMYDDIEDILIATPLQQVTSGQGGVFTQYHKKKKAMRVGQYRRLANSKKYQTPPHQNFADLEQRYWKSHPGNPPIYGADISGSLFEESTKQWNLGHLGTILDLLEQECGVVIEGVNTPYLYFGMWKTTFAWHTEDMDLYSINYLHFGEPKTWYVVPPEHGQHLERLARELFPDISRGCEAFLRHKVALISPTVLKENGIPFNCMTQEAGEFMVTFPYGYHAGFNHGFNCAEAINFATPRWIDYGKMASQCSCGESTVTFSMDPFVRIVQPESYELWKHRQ
# Tau fibril ThT: tau fibrillization inhibition (ThT binding); 270,000 tested, 2.1% active; recombinant tau K18 P301L, heparin-induced fibrillization, ThT fluorescence; Potency, µM (titrated, usually from 57.4 µM), for inactives: at the highest dose activity, negative = inhibition, most hits filed as inhibitors; AID 1460; note: potency is the fitted concentration of half-maximal effect; nearly all actives have a fitted effect of over 55% in size
# Target sequence (P10636 561-689 P618L limits assumed): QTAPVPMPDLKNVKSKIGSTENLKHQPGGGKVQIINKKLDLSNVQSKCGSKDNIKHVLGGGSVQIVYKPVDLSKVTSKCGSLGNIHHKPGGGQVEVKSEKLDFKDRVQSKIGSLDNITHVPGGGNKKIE
#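 Recombinant human tau K18 fragment […] carrying P301L, 15 uM unlabeled plus 0.24 uM Alexa 594-labeled, was fibrillized with 20 uM heparin in 100 mM sodium acetate pH 7 for 6 hr at 37 C; 30 uM ThT fluorescence read after 1 hr.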
# Coupling enz: counter-screen for Giardia aldolase inhibitors: coupling enzyme system; coupling enzyme system counterscreen, AmpLite Red fluorescence; activity change, negative = inhibition, % at 58.2 µM, hits read low; 290,000 tested, 0.67% active; AID 2472; in the data active = activity change below about -30%
#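 First, compound is pin-transferred into glyceraldehyde-3-phosphate coupling-enzyme reagent at 57.5 uM final and held 10 min at RT. Next, substrate, coupling system and AmpLite Red are added. After 20 min RT, fluorescence (525/598 nm) is read.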
# Tau fluor cs: counter-screen for tau fibril formation inhibitors; Potency, µM (titrated, usually from 57.7 µM), for inactives: top-dose activity change, negative = decrease; 280,000 tested, 0.93% active; tau K18 P301L (four-repeat tau fragment) Alexa594 fluorescence, heparin fibrillization; note: potency is the fitted concentration of half-maximal effect; nearly all actives have a fitted effect of over 55% in size
#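 Human K18 P301L tau (15 uM unlabeled plus 0.24 uM Alexa 594-labeled, final) in 100 mM sodium acetate pH 7 was mixed with compound and 20 uM heparin and incubated 6 hr at 37 C.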
# Tau fibril FP: tau fibrillization inhibition (FP); 280,000 tested, 0.39% active; P10636; Potency, µM (highest dose often 57.7 µM), without a hit: at the top dose activity, negative = inhibition, actives largely listed as inhibitors; AID 1468; K18 P301L tau heparin fibrillization, Alexa594 FP, 6 h; note: potency is the fitted concentration of half-maximal effect; nearly all actives have a fitted effect of over 55% in size
#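 Compound effects on tau fibrillization are measured by Alexa 594 fluorescence polarization (ex 555, em 632 nm). K18 P301L tau is used at 15 uM with 0.24 uM labeled tracer, and 20 uM heparin induces aggregation over 6 hr at 37 C.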
# Sfp PPTase inh: inhibitors of Bacillus subtilis Sfp phosphopantetheinyl transferase; Biochemical Sfp PPTase activity, qHTS; Potency, µM, inactives show largest response in the series, negative = inhibition, hits mostly inhibitors; 310,000 tested, 3.5% active; Q9F4F7;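 note: the enzyme is Sfp with the accession as filed and its product quenches rhodamine fluorescence; potency is the fitted concentration of half-maximal effect; 0% = enzyme reaction without inhibitor and -100% = no enzyme wells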
#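 After 15 min at room temperature with compound, 15 nM Sfp received 5 uM rhodamine-CoA plus 12.5 uM BHQ-2-ybbR (50 mM Hepes pH 7.6, 10 mM MgCl2). Rate came from the fluorescence difference over 30 min, ex 525/em 598 nm.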
# * = called active by the depositor; ? = inconclusive; nt = not tested or not shown; ! = repeats disagree; [ ] = dose if it differs, or a comment. Unless noted, calls come from the whole dose curve; as a rule, active = well fitted curve in the direction sought with a large enough effect; inconclusive = small, poorly fitted or top-dose-only effect, or another doubt; inactive = no such curve, though single readings can be large; an effect the other way counts as inactive or inconclusive. Unless noted, % is set by controls: 0 for no effect and ±100 for the full control effect.
SMILES,JMJD2E inh,Tau fibril ThT,Coupling enz,Tau fluor cs,Tau fibril FP,Sfp PPTase inh
CCCCNS(=O)(=O)c1ccc2nc(NC(=O)c3cccnc3)sc2c1,nt,6%,nt,-3%,-8%,nt
Cc1ccccc1Nc1c(-c2c[nH]c3ccccc23)nc2ccc(Cl)cn12,nt,-17%,nt,?,?,nt
CCOC(=O)c1ccc(NC(=O)c2nc[nH]c2C(=O)N[C@@H](CC(C)C)C(=O)OC(C)(C)C)cc1,?,?,-13,?,?,25%
C[C@@H]1CC[C@@]2(OC1)OC1CC3C4CC=C5CC(O)CCC5(C)C4CCC3(C)C1[C@@H]2C (stereo not given in full),10%,-9%,5,-13%,?,1%
COCCN(CCOC)Cc1c(O)ccc2c1O/C(=C\c1ccc(C)o1)C2=O,nt,nt,-15,nt,nt,2.8µM*
CO[C@@H](C(C)C)[C@@H](C)[C@@H]1OC(=O)C[C@@H]1O,nt,-10%[11.5 µM],-2,-9%[11.6 µM],0%[11.6 µM],-4%
COC(=O)c1cc2oc(C)cc2n1Cc1ccccc1Cl,nt,?,nt,-20%,-15%,nt
O=C(Nc1ccc(N2CCOCC2)cc1)Nc1cnsn1,-9%,?,-6,-30%,-2%,28µM*
O=C1/C(=C/c2cccs2)SC(=S)N1NS(=O)(=O)c1ccccc1,-2%,18µM*,11,-21%,-10%,-7%
Cc1cc(C)nc(Sc2ccc(C=O)cc2[N+](=O)[O-])n1,-17%,-13%,-1,0%,7%,11%
Cc1ccc(-c2nn(-c3ccccc3)cc2C(=O)Nc2ccc(C)c(S(=O)(=O)N3CCOCC3)c2)cc1,?,-1%,0,?,16µM*,14%
CCN1CCN(CCCNC(=O)c2ccc3c(c2)NC(=O)c2ccccc2S3)CC1,-1%,-14%,4,-6%,-4%,13%
CCc1ccc(NCc2cc3ccc(OC)cc3n(CC(=O)Nc3ccccc3C)c2=O)cc1,nt,2%,nt,?,14%,nt
O=C(c1ccco1)N1CCC2(CCN(Cc3ccccc3)CC2)CC1,nt,nt,0,nt,nt,12%
Cc1ccc(Nc2nc(NCCO)c3ccccc3n2)cc1C,nt,nt,3,nt,nt,79µM*
CCc1ccc(N=CC2=C(O)CC(c3ccco3)CC2=O)cc1 (stereo not given),?,?,-3,-15%,-2%,79µM*
O=C(Oc1ccc(Br)cc1C(=S)N1CCCCC1)c1cc([N+](=O)[O-])cc([N+](=O)[O-])c1,-5%,?,-11,22µM*[quencher],-1%,-2%
CCCN1C(=O)c2[nH]nc(-c3ccccc3O)c2C1c1ccc(OCc2ccccc2)c(OCC)c1 (stereo not given),nt,-2%,nt,?,-16%,nt
CC(=O)N1CCc2cc(S(=O)(=O)NC(CC(C)C)C(=O)Nc3ccc(C(C)C)cc3)ccc21 (stereo not given),nt,-3%,nt,-15%,-2%,nt
CC(CN1c2ccccc2Sc2ccccc21)N(C)C (stereo not given),-7%,?,0,?,11%,50µM*!
Cc1ccc(-c2cc(-c3ccco3)c3c(N)c(C(=O)NN)oc3n2)cc1,3.2µM*,10µM*,-2,?,-2%,?
O=C(O)c1cc(-c2ccc(/C=N/N3C(=O)C4C5C=CC(CC5)C4C3=O)o2)ccc1Cl (stereo not given),?,-7%,-2,-2%,-3%,9%
CC(/C=C1\SC(=S)N(CCCC(=O)Nc2ccc(C(=O)O)cc2)C1=O)=C\c1ccccc1,3%,14µM*,-1,-14%,-12%,-10%
CC(C)(C)OC(=O)NCCCC[C@H](NC(=O)c1[nH]cnc1C(=O)Nc1ccc(Cl)cc1)C(=O)OC(C)(C)C,22µM*,-4%,-4,?,?,13%
Cc1cccc(NC(=O)c2ccccc2O)c1C,-4%,-12%,-32*,-10%,5%,13%
SMILES,JMJD2E inh,Tau fibril ThT,Coupling enz,Tau fluor cs,Tau fibril FP,Sfp PPTase inh
COc1ccccc1Nc1nc(C)cs1,6%,22µM*,0,?,?,45µM*
COc1ccccc1NC(=O)C1=C(C)Nc2c(C(=O)Nc3ccc(F)cc3)cnn2C1c1cccc([N+](=O)[O-])c1 (stereo not given),nt,-1%,nt,?,-4%,nt
COc1ccc(-c2nc3cnc(N4CCOCC4)nc3n(CCc3ccccc3)c2=O)cc1,nt,nt,3,nt,nt,16%
Cc1ccc(CNC(=O)c2cnc3c(-c4ccccc4)c(C)nn3c2C)o1,nt,?,nt,-21%,-13%,nt
O=C(Nc1cccc(F)c1)C1CCN(S(=O)(=O)c2ccc3[nH]c4c(c3c2)CCCCC4)CC1,nt,-13%,nt,28µM*[quencher],-2%,nt
COc1ccccc1-c1nc2c(c(SCC(=O)Nc3ccccc3F)n1)Cc1c(CO)cnc(C)c1O2,nt,0%,nt,-5%,-15%,nt
CCc1ccc(/C=C/C(=O)C2C(=O)c3ccccc3C2=O)cc1,?,?,-11,-2%,7%,79µM*
CCOc1ccc(CCNC(=O)c2cc3c(=O)n(C)c4ccccc4c3n2C)cc1OCC,nt,-13%,nt,-12%,-2%,nt
CN(C)CCCn1c(=O)n(CCc2ccccc2)c(=O)c2c3c(sc21)CCCCC3,4%,-5%,1,-3%,3%,10%
CCOC(=O)c1ccccc1NC(=O)Cn1c(=O)n(-c2cccc(C)c2)c(=O)c2c1c1cc(C)ccc1n2C,nt,-10%,nt,-12%,-1%,nt
O=C(NN1C(=O)/C(=C/c2cccs2)SC1=S)c1ccncc1,-5%,?,15,-23%,-9%,79µM*
COc1cccc(Nc2nc(-c3sc(N)nc3C)cs2)c1,-4%,11µM*,-11,14µM*[quencher],-6%,-10%
COc1ccc(N2CCN(Cc3nc4c(c(=O)n(C)c(=O)n4C)n3C(C)C)CC2)cc1,nt,-5%,nt,-9%,1%,nt
COc1ccc(S(=O)(=O)Nc2nnc(Cc3ccc(OC)c(OC)c3)s2)cc1,-8%,5%,18,5%,2%,50µM*
CCCn1c(-c2ccc(F)cc2)nc2c(NCCN3CCCCC3)nc(C)nc21,?,-5%,1,-9%,-5%,?
CC(C)Nc1ccc(Nc2ccnc3cc4ccccc4cc23)cc1,-3%,5µM*,-3,18µM*[quencher],-3%,-19%
Cc1sc(NC(=O)c2sc3nc4c(C)cccc4cc3c2N)c(C#N)c1C,?,16µM*,-7,?,-8%,?
COc1cccc(C2CC(=O)NC(SC)=C2C#N)c1 (stereo not given),-2%,-11%,4,-8%,0%,1%
Cc1ccccc1-c1ccc(Nc2ccc(N3CCOCC3)cc2)nn1,-29%,14µM*,-12,?,8%,?
